An excerpt weighted towards active compounds, which were near 11% of everything screened.
G9a inh – blocks human histone lysine methyltransferase G9a | G9a H3K9 monomethylation, AlphaScreen, 2 h | Potency, µM (titrated, usually from 102 µM), actives largely listed as inhibitors | hit rate 8.8% among 350,000; further: nearly all actives have a fitted effect of over 75% in size
Target sequence (Q96KQ7 913-1193 limits assumed): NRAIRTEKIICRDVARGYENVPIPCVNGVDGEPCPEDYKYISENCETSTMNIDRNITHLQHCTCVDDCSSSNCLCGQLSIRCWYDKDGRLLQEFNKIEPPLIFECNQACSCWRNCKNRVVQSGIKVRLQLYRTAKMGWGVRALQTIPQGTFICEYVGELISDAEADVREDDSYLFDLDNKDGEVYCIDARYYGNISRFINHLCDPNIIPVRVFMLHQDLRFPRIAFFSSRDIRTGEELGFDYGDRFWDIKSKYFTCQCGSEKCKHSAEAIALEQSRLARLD
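Quantitative HTS format: methyltransferase activity on a biotin-tagged H3K9 peptide is measured by AlphaScreen, using a rabbit anti-monomethyl-H3K9 antibody with streptavidin donor and anti-IgG acceptor beads. Final levels are 20 nM enzyme, 500 nM peptide, 20 uM SAM; 2 h RT.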
HP1b binding inh – blocks HP1-beta chromodomain binding to methylated histone tails; P83916; AlphaScreen HP1-beta / biotin-H3K9me3 peptide binding; Potency, µM (doses to about 114 µM), actives largely listed as inhibitors; hit rate 0.56% among 390,000; further: nearly all actives have a fitted effect of over 70% in size
Target sequence (P83916 whole entry, looked up): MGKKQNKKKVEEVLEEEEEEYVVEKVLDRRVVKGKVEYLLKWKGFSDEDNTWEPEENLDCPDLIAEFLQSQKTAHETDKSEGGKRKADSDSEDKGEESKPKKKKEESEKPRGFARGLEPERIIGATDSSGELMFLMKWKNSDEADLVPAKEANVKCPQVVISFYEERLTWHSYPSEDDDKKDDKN
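HP1-beta protein (50 nM final) preincubated 30 min at room temperature with biotinylated H3(1-18)K9me3 peptide (50 nM) in PBS pH 7.4, 0.01% Tween-20, then compound added for 30 min. AlphaScreen streptavidin donor/nickel chelate acceptor beads (10 ug/mL final), 30 min dark, luminescence read.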
VDR inh – blocks the human vitamin D receptor; VDR-SRC2-3 peptide fluorescence polarization, 2 h; Potency, µM, usual class: inhibitors; hit rate 0.93% among 400,000; P11473
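Signal is fluorescence polarization, reporting how far test compounds block the interaction of VDR with the SRC2-3 coregulator peptide after a 2 h room-temperature incubation.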
PLK1 PBD inh – PLK1 (human) polo-box domain binding inhibition. Plk1 PBD binding of FITC phosphopeptide, fluorescence polarization. Potency, µM, usual class: inhibitors. hit rate 2.8% among 360,000. AID 720504; further: series mostly up to about 57 µM; nearly all actives have a fitted effect of over 65% in size
JMJD2A Tudor inh – blocks the human JMJD2A Tudor domain; hit rate 4.4% among 390,000; Potency, µM (doses to about 114 µM), usual class: inhibitors; AlphaScreen JMJD2A-Tudor / H3K4me3 peptide binding; O75164; further: nearly all actives have a fitted effect of over 50% in size
BAZ2B block – BAZ2B (human) inhibition; AlphaScreen BAZ2B-H3K14Ac peptide displacement; Potency, µM (titrated, usually from 114 µM), hits mostly inhibitors; hit rate 4.4% among 360,000; further: nearly all actives have a fitted effect of over 60% in size
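Compounds, titrated to a top concentration of 110 uM, were incubated 30 min at room temperature with preformed BAZ2B/acetyl-K14 H3 peptide complex (50 nM each). Proximity signal was measured by AlphaScreen after 20 min with beads.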
Numbers stand for hits; – = inactive; ? = inconclusive; · = no result shown; [ ] = remark or other dose. The call rests on the fitted dose curve; in most records, active means well fitted curve in the direction sought with a large enough effect; inconclusive means small, poorly fitted or top-dose-only effect, or another doubt; inactive means no such curve, though single readings can be large; an effect the other way counts as inactive or inconclusive.

SMILES	G9a inh	HP1b binding inh	VDR inh	PLK1 PBD inh	JMJD2A Tudor inh	BAZ2B block
Cc1cccc2nc(CSc3nc4[nH]ncc4c(=O)n3-c3ccccc3Cl)cc(=O)n12	–	–	–	–	–	–
O=C(CNC(=O)c1ccc2c(c1)OCCO2)N/N=C/c1cccc(Br)c1	?	–	–	–	–	–
CCOC(=O)C1CCCN(CCC(=O)Nc2ccccc2)C1 (stereo unspecified)	?	–	–	–	–	–
C=CCNc1nc(-c2ccc(O)c(C(N)=O)c2)cs1	?	–	?	2.99µM	14.1µM	?
CCN1CCN(Cc2cccc(Oc3ccc(Cl)cc3)c2)CC1	?	–	–	–	–	79.4µM
Cc1nc(-c2ccc(S(=O)(=O)Nc3ccc(C)c(C)c3)s2)cs1	·	·	·	·	–	·
Cc1ccc(O)c(C(=O)CC(=O)c2ccccc2Cl)c1	–	–	–	–	–	–
CCOC(=O)c1c(NC(=O)CSc2ncnc3ccccc23)sc(C)c1C	–	–	–	–	–	–
N#CCN1CCC(c2cc(-c3ccco3)n[nH]2)CC1	–	?	–	30µM	–[11.4 µM]	–
CCSc1nc2n(n1)C(c1ccc(CC)cc1)C(C(=O)Nc1ccccc1OC)=C(C)N2 (stereo unspecified)	–	–	–	·	–	–
O=C(Nc1ccc(Cl)cc1)OCCn1nnnc1C(c1ccccc1)N1CCOCC1 (stereo unspecified)	–[12.7 µM]	–	–	–	–	–
Nc1nnc(-c2ccc(Cl)c(Cl)c2)s1	44.7µM	–	–	–	–	–
CCCCc1nc(NCC2CCCO2)c(C#N)c2c1COC(C)(C)C2 (stereo unspecified)	–	–	–	–	–	–
O=C(c1ccc(F)cc1F)N(Cc1ccccn1)Cc1ccco1	22µM	–	–	–	?	?
O=C(NCc1cccc(Cl)c1)c1ccc(NC(=O)N2CC3CCCN3c3ccccc32)cc1 (stereo unspecified)	10µM	–	–	·	?	?
CC(=O)Nc1nc(C)c(C(C)(C)C)s1	–	–	–	–	–	–
NC(N)=NCCC[C@H](N)C(=O)N1CCC[C@H]1C(=O)N1CCC[C@H]1C(=O)NCC(=O)N[C@@H](Cc1ccccc1)C(=O)N[C@@H](CO)C(=O)N1CCC[C@H]1C(=O)N[C@@H](Cc1ccccc1)C(=O)O	·	·	–	·	·	·
COc1ccc(C(=O)NC2=NCCS2)cc1	–[12.7 µM]	–	–	–	–	–
COCCCn1c(-c2ccc(Cl)cc2)n[nH]c1=S	3.98µM	–	–	–	7.94µM	–
O=C(COC(=O)c1ccc(Br)o1)Nc1ncc(Cl)cc1Cl	?	–	–	–	?	50µM
CCSc1ccccc1C(=O)N1CCN(Cc2ccc3c(c2)OCO3)CC1	7.94µM	–	–	–	–	–
COc1ccc(C(C(=O)Nc2ccc(F)cc2)N2CCN(CC(=O)N3CCCC3)CC2)cc1 (stereo unspecified)	·	·	·	–	·	·
COc1ccc(CN2CCN(Cc3ccccc3F)CC2)cc1OC	8.9µM	?	–	–	5.6µM	35µM
CC(=O)c1ccc(NC(=S)NC(=O)c2c(Cl)c(C)nn2C)cc1	–	–	–	–	–	–
CC1CCN(c2oc(-c3ccccc3Cl)nc2C#N)CC1	10µM	?	–	–	?	10µM
c1ccc(Nc2ncncc2-c2ccoc2)cc1	–[0.501 µM]	·	56µM	·	·	·
CCN1CCN(S(=O)(=O)c2ccc(S(=O)(=O)NC3CC3)cc2)CC1	50.1µM	–	–	–	–	–
Cc1cc(C)c(C)c(S(=O)(=O)N2CCN(S(=O)(=O)c3ccc4c(c3)OCCO4)CC2)c1C	·	·	·	·	–	·
O=C(CN(c1ccc(Cl)cc1)S(=O)(=O)c1ccc(Cl)c([N+](=O)[O-])c1)NCCc1ccc(F)cc1	–	–	–	–	–	–

Screening data from PubChem BioAssay.
